Source: PubChem BioAssay AID1851 (National Center for Advancing Translational Sciences (NCATS), 2009)
Among all 16,000 compounds or so, about 5,800 (36%) were called active. Another 23% or so got no clear call; they are omitted. Calls come from the whole dose curve; as a rule, active = well fitted curve in the direction sought with a large enough effect; inconclusive = small, poorly fitted or top-dose-only effect, or effect the other way; inactive = no such curve, though single readings can be large or run the other way. This is one part of the list.
% is set by controls: 0 for no effect and ±100 for the full control effect.

What follows are molecules tested against Cytochrome P450 2C19 (Homo sapiens) (UniProt P33261) (assay: Cytochrome panel assay with activity outcomes). Settings: recombinant CYP, pro-luciferin dealkylation, luminescence, p450-cyp2c19; series mostly up to 57.1 µM; activity, negative = inhibition: at the top concentration.
Chain of Cytochrome P450 2C19 (Homo sapiens) (P33261 whole entry, looked up): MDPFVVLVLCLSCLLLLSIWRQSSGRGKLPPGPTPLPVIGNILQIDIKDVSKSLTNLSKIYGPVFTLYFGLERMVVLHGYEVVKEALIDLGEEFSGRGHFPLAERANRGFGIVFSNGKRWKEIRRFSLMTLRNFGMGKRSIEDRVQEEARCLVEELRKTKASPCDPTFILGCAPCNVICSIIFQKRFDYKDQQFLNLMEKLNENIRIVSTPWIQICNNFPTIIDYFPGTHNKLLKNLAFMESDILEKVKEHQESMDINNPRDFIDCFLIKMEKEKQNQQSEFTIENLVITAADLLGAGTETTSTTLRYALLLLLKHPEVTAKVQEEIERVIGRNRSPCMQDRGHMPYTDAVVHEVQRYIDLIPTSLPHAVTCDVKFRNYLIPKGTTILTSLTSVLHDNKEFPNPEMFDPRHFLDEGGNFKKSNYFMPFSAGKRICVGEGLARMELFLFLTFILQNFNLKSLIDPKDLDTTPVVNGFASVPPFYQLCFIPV
With CCC/C=C(\CCC)C(NS(C)(=O)=O)c1ccccc1 (stereo not drawn) the AC50 was 7.94 µM (active). CC(Sc1nc(NCc2ccccc2)nc(N(C)C)n1)C(=O)Nc1ccccc1 (stereo not drawn) was tested, and the AC50 was 0.794 µM (active). For O=C(O)[C@@H]1[C@@H](C(=O)O)[C@]23C[C@@]2(C(=O)O)[C@]2(C(=O)O)CCC3=C3CCCC312, the activity, negative = inhibition was 37.4% [at 11.4 µM] (inactive). In the case of c1ccc2c(N3CCOCC3)nc(-c3ccoc3)nc2c1, the “activity, negative = inhibition” value is reported as -11.5% (inactive). In the case of O=C(Nc1cccc(C(F)(F)F)c1)N(Cc1ccc(Cl)cc1)CC(O)C(F)(F)F (stereo not drawn), the AC50 is reported as 3.98 µM (active). With CCN1C(=O)[C@H]2[C@H]3[C@H](O)[C@H](O)C/C(=N/OCC[C@H]4C=C[C@H](OC(C)=O)[C@@H](COC(C)=O)O4)[C@@H]3CC[C@@H]2C1=O the activity, negative = inhibition was 0.181% [at 11.4 µM] (inactive). For COC(=O)c1cnn(C(=O)c2cc(OC)ccc2Br)c1N, the AC50 was 20 µM (active). With COc1ccc(N2C(=O)CC(S/C(N)=N/N=C(\C)c3cccs3)C2=O)cc1 (stereo not drawn) the AC50 was 7.08 µM (active). For O=C(CNC1CCCCCC1)Nc1ccccc1N1CCCCC1, the AC50 was 4.47 µM (active). In the case of CC1=CC(C)(C)N(C)C(=O)N1c1ccc(Cl)cc1, the AC50 is reported as 15.8 µM (active). For CS(=O)(=O)Nc1cccc(-c2nc(N3CCOCC3)c3ccccc3n2)c1, the “activity, negative = inhibition” value was -36.3% (inactive). In the case of COc1ccc(COC(=O)N/N=C2/C[C@@H](O)[C@@H](O)[C@@H]3[C@H]4C(=O)N(c5ccc(F)cc5F)C(=O)[C@@H]4CC[C@H]23)cc1, the activity, negative = inhibition is reported as 31.9% [at 11.4 µM] (inactive). For Clc1cc2c(c(CSC3=NCN(CC4CC4)CN3)c1)OCOC2, the activity, negative = inhibition was 10.2% [at 11.4 µM] (inactive). With CCC(=O)Nc1ccccc1C(=O)OCC(=O)c1cccc2ccccc12 the AC50 was 4.47 µM (active). In the case of CO[C@@H]1COC(=O)CCC[C@@H](C)[C@H](OC)COC(=O)CCC[C@H]1C, the activity, negative = inhibition is reported as 5.51% [at 11.4 µM] (inactive). With COc1cc(N=c2ssnc2Cl)cc(OC)c1OC the AC50 was 1.12 µM (active). With COc1ccccc1CN1CCCC2(CCN(C(=O)c3ccncc3)CC2)C1 the “activity, negative = inhibition” value was -42.2% (inactive). In the case of COc1ccc2[nH]cc(CCNc3ncncc3-c3ccccc3Cl)c2c1, the AC50 is reported as 0.0631 µM (active). With O=C(Nc1cnc2ccccc2c1)c1cccc(-n2cnnn2)c1 the AC50 was “inactive”. CN(C)CCCN1c2ccccc2Sc2ccc3ccccc3c21 was tested, and the AC50 was 1 µM (active). In the case of CC(C)(C)C(=O)NC(=C(Cl)Cl)P(=O)(O)O, the “activity, negative = inhibition” value is reported as -39.2% (inactive). For COc1cccc(OC)c1OCCCCN1CCCC1, the “activity, negative = inhibition” value was -25.6% (inactive). With C/C(=N\OC(=O)NC1CCCCC1)c1sc(-c2ccccc2)nc1C the AC50 was 5.62 µM (active).
